From PubChem BioAssay AID1626 (SRMLSC, 2009) come the findings set out here.

In all, about 220,000 compounds went through this assay and about 2,000 (0.91%) were called active. Roughly 2% stayed inconclusive and do not appear here. The list is a sample of the results. Potency and affinity values are given separately. Unmarked numbers belong to inactive results. Rule as the data show it: inconclusive = inhibition above about 80% without an active follow-up result; inactive = below that; test concentration not stated here.

A short description of this test: M. tuberculosis H37Rv growth inhibitors, H37Rv strain (AID 1626).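 Also: bacteria incubated seven days before Alamar blue readout; 0% = bacteria only wells and 100% = bacteria with antibiotic wells.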 Conditions: hits give high values, concentration not given here.
Usually inhibition stands for the relative decrease from the control value, in per cent. Turning to `N#CCSCC(=O)Nc1ccc(Cl)cc1`, the inhibition is -6.68%. The figure for `CC(=O)Nc1ccc(S(=O)(=O)NCCC(=O)Nc2ccc(C)c(Cl)c2)cc1` is 1.88%; for `Cc1ccc(S(=O)(=O)NCCC(=O)Nc2ccc(Cl)c(Cl)c2)cc1C` it is 68.7%.

On to `Cc1ccc(NC(=O)CSCC#N)cc1`, for which the inhibition was -3.07%. `O=C(Nc1cccc(S(=O)(=O)NC2=NCCCCC2)c1)c1cc(-c2ccncc2)nc2ccccc12`: the inhibition is 5.09%. Then `CNc1nc(N)c(C(=O)C23CC4CC(CC(C4)C2)C3)s1`, with 7.78%. On to `CC1CN(c2ncc(/C=N/NC(=O)c3ccccc3O)s2)CC(C)O1` (stereo unspecified), for which the inhibition is 48%. The figure for `c1ccc(OCCOCCN2CCOCC2)cc1` is 8.38%. The figure for `OCCOCCN1CCN(C(c2ccccc2)c2ccc(Cl)cc2)CC1` (stereo unspecified) is -10.7%.

With `O=C(NN1CCN(Cc2ccccc2)CC1)c1ccc(Cl)cc1`, the inhibition was -1.31%. The figure for `CCOC(=O)Cc1nnc(-c2ccccc2)o1` is -3.07%; for `CC(C)(C)OC(=O)COc1cc(O)c2c(=O)cc(-c3ccccc3)oc2c1` it is 5.56%.

Take `NC(=O)COc1ccc2oc(-c3ccccc3)cc(=O)c2c1`: the inhibition is 1.94%. The figure for `O=C(COc1cc(O)c2c(=O)cc(-c3ccccc3)oc2c1)c1ccccc1` is -4.52%. Regarding `CCc1ccc(C(=O)COC(=O)c2ccc(-c3nnc(-c4ccccc4)o3)cc2)cc1`, the inhibition was -8.3%.

For the compound `CCOc1ccc(-c2nnc(-c3ccccc3)o2)cc1`, the inhibition was 8.69%.

Consider `CCOC(=O)c1cc(=O)c2ccc(OCC(=O)Nc3ccccc3)cc2o1`, for which the inhibition was 3.25%. The figure for `CCOC(=O)c1cccc(COC(=O)c2cccc(-c3nnc(-c4ccccc4)o3)c2)c1` is 2.8%. Then `C#CCn1c(=NC(=O)c2ccc(Br)s2)sc2cccc(OC)c21`, with 49.8%. Then `CCn1c(=O)cc(SCC(=O)N2CCN(c3ccccc3OC)CC2)c2ccccc21`, with -4.03%. For `COP(=O)(NC(=O)C(Cl)(Cl)Cl)OC`, the inhibition was -4.54%. Then `Cc1ccc(SCC(=O)Nc2ccc(N3CCN(c4ccccc4)CC3)c(F)c2)cc1`, with 3.11%; and `CS(=O)(=O)NCCNc1ccc(C(F)(F)F)cc1[N+](=O)[O-]`, with -3.33%; and `COc1ccc(C2CC(=O)C(C=NCCO)=C(O)C2)cc1OC` (stereo unspecified), with -9.01%.

For the compound `CN(CCc1cnn(C)c1)Cc1cn[nH]c1-c1ccc(-c2ccccc2)cc1`, the inhibition is 3.7%. Then `Cc1c(NC(=O)/C(=C\c2ccccc2)NC(=O)c2ccccc2)c(=O)n(-c2ccccc2)n1C`, with -13.7%; and `COc1ccc(OCC(=O)N/N=C2\CCCc3ccccc32)cc1`, with 1.63%; and `O=C(NNS(=O)(=O)c1ccccc1Cl)c1nn(-c2ccc(F)cc2)ccc1=O`, with 2.66%. Then `O=C(O)C(Oc1ccc2c(-c3ccccc3)cc(=O)oc2c1)c1ccccc1` (stereo unspecified), with -7.84%; and `CCOC(=O)C(Oc1ccc2c(-c3ccccc3)cc(=O)oc2c1)c1ccccc1` (stereo unspecified), with 15.1%; and `CCOc1ccc(-c2nnc(-c3ccncc3)o2)cc1`, with 7.35%. With `CC(Oc1ccc2c(-c3ccccc3)cc(=O)oc2c1)C(=O)O` (stereo unspecified), the inhibition was -19.3%. The figure for `CCOc1ccc(-c2nnc(-c3ccc(OC)cc3)o2)cc1` is 3.3%; for `O=C(O)COc1ccc2c(-c3ccccc3)cc(=O)oc2c1` it is -6.46%.

As to `N#Cc1ccc(NC(=O)c2cc(-c3cccs3)on2)cc1`, the inhibition is -3.45%.

For `Cc1cc(C(=O)CSc2nnc(-c3ccc(Cl)cc3)n2C)c(C)n1CC1CCCO1` (stereo unspecified), the inhibition is -5.79%. The figure for `CCn1c(=O)c(=O)[nH]c2cc(C(=O)NC3CCCC3)ccc21` is -14.3%. The figure for `COC(=O)c1cc(C)nc(Sc2ccccc2NC(C)=O)n1` is -6.62%. The figure for `COc1ccc(-c2cnc(N)nc2-c2ccc(OC)cc2O)cc1` is -8.12%. For the compound `Nc1ncc2c(n1)-c1ccccc1CC2`, the inhibition is 4.21%. With `Cc1ccc(CNC(=O)CSc2ccc(-c3ccccn3)nn2)cc1`, the inhibition is 9.75%. Then `CC(=O)Nc1cccc(NC(=O)CSc2ccc(-c3ccccn3)nn2)c1`, with 5.52%; and `Cc1nnc(NC(=O)CSc2ccc(-c3ccccn3)nn2)s1`, with -8.09%. The figure for `Cc1csc(NC(=O)CSc2ccc(-c3ccccc3)nn2)n1` is -4.14%; for `CCOC(=O)c1ccc(NC(=O)CSc2ccc(-c3ccncc3)nn2)cc1` it is 78%; for `Cc1ccc(-c2ccc(SCC(=O)Nc3cc(C)on3)nn2)cc1` it is 1.42%. As for `CCOC(=O)c1ccccc1NC(=O)CSc1ccc(-c2cccnc2)nn1`, the inhibition is 1.73%. The figure for `Cc1nonc1NC(=O)CSc1ccc(-c2ccccc2)nn1` is 29.3%; for `CC(C)CNC(=O)c1cccc(NC(=O)C(C)Oc2ccccc2)c1` (stereo unspecified) it is 9.89%; for `COc1cc(CNC2CCCCCC2)cc(OC)c1` it is 9.94%. The figure for `Cc1nc(-c2ccc(Cl)cc2)sc1C(=O)NNC(=O)C(C)C` is -5%; for `CCC1CCCCN1C(=O)COc1c(Br)cc(Br)c2cccnc12` (stereo unspecified) it is -13.3%; for `CCn1nc(C(=O)Nc2ccc(S(=O)(=O)Nc3ncccn3)cc2)c2ccccc2c1=O` it is 1.39%.

As to `CCN(CC)S(=O)(=O)c1cc(NC(=O)COC(=O)CCc2nc3ccccc3s2)ccc1C`, the inhibition is 0.37%. The figure for `CCOc1ccc(NC(=O)Cn2c(=O)n(CC3CCCO3)c(=O)c3ccccc32)cc1` (stereo unspecified) is 0.09%. Then `COc1cccc2cc(C(N)=O)/c(=N/NC(=O)COc3ccc(Cl)cc3)oc12`, with 1.32%.

For the compound `CC(C)c1ccc(NC(=O)COc2nnc(-c3cccs3)c(-c3cccs3)n2)cc1`, the inhibition is 3.94%. The figure for `O=C(CSc1ccc(-c2ccccn2)nn1)c1ccc([N+](=O)[O-])cc1` is 9.1%; for `O=C(CSc1ccccn1)c1ccc(F)cc1` it is -5.01%. Then `CCC(Sc1nc2ccccc2c(=O)[nH]1)C(=O)Nc1ccc(C(C)=O)cc1` (stereo unspecified), with 10.9%. Then `CCOC(=O)C(NCc1ccccc1OC)(NC(C)=O)C(F)(F)F` (stereo unspecified), with -3.95%.
